SMARCA2 activ: activators of SMARCA2 function | MG213 cells, MMTV-luciferase reporter, dexamethasone, overnight | activation, % at 9.1 µM | 370,000 compounds, 1% hits; in the data active = activation above about 7.8%
ssDAF12 agonist: S. stercoralis DAF-12 activation, primary screen; activation, % at 6.8 µM; HEK293 ssDAF-12/GRIP1 lit1-tk-luc reporter, luminescence; % of 3 µM dafachronic acid response; 370,000 compounds, 1% hits;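 active = activation above the mean over all tested compounds plus 3 SD, cut at about 0.9% in these data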
DAX1 inh-1: inhibits human nuclear receptor DAX1; HEK293 Gal4-DAX1 luciferase reporter, luminescence; 340,000 compounds, 0.99% hits; inhibition, % at 6.75 µM;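 active = inhibition above the mean over all tested compounds plus 3 SD, cut at about 4.2% in these data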;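 note: inhibition shows as a rise in luminescence from relieved DAX1 repression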
Target sequence (P51843 207-470 limits assumed): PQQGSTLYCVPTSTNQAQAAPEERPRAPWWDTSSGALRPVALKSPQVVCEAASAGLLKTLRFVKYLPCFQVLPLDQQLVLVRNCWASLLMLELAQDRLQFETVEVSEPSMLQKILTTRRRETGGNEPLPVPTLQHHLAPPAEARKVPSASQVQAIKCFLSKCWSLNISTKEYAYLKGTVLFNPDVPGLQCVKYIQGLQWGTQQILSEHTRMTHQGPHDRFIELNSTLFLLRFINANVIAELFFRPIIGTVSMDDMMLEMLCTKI
hgDAF-12 ag: activates the H. glycines DAF-12 receptor ligand-binding domain. AID 687014. HEK293 GAL4-hgDAF12 UAS-luciferase reporter, agonist luminescence; normalized to butyrate control. activation, % at 6.8 µM. 370,000 compounds, 1.8% hits;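 active = activation above a cutoff set at the mean of all screened compounds plus 3 SD, cut at about 10% in these data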
DAX1 inh-2: inhibitors of DAX1 repression of SF-1 activated StAR promoter. HEK293T StAR-luciferase reporter, SF-1/DAX-1 repression relief. AID 652010. 370,000 compounds, 1.1% hits. inhibition, % at 6.8 µM;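 active = inhibition above the mean over all tested compounds plus 3 SD, cut at about 3.6% in these data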;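 note: higher inhibition means more luminescence from relief of DAX-1 repression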
hcDAF-12 act: activates DAF-12 receptor from parasite H. contortus; HEK293 hcDAF-12 lit1-tk-luc reporter, luminescence; 0% DMSO, 100% Δ7-dafachronic acid; activation, % at 6.8 µM; 370,000 compounds, 1.4% hits; AID 652067;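 active = activation above the mean of all tested compounds plus 3 SD, cut at about 5.5% in these data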
Numbers stand for hits; – = inactive; · = not tested or not shown. Only some compounds are listed: those with a hit (about 4.8% of all), similar ones and a draw of the others.

SMILES	SMARCA2 activ	ssDAF12 agonist	DAX1 inh-1	hgDAF-12 ag	DAX1 inh-2	hcDAF-12 act
Cc1ccc(NC(=O)OCc2cc(-c3ccccc3)on2)cc1	–	–	–	–	–	–
CCn1cc(Br)c(C(=O)NC(C)c2ccccc2)n1 (stereo not given)	–	–	–	–	–	–
O=C(O)/C=C/c1cccc2c1OCCO2	–	–	7.2	–	–	–
O=[N+]([O-])c1cccc(-c2noc(-c3ccco3)n2)c1	–	–	–	12.1	–	–
C/C(=N\NC(=S)NCc1ccccc1)c1ccc(Cl)s1	–	–	–	–	–	–
CCN1CCN(Cc2coc3ccc(C)cc3c2=O)CC1	–	–	–	–	–	–
COc1cccc(C2=NNC(=NCc3ccccc3)SC2)c1	–	–	–	13	–	–
Cc1ccc([N+](=O)[O-])c2c1C(N1CCCCC1)C(C)(C)O2 (stereo not given)	–	–	–	–	–	–
Cc1ccc(S(=O)(=O)N(C)c2c(C)ccc(S(=O)(=O)N3CCN(C=O)CC3)c2C)cc1	–	–	–	–	–	–
CC1CCCC(C)N1CCCNC(=O)c1ccc2nc(N3CCOCC3)sc2c1 (stereo not given)	–	–	–	–	–	–
Cc1nc2ccccc2c2oc(C(=O)NCc3ccccn3)cc12	–	–	–	–	–	–
CCOC1=C2CN(S(=O)(=O)c3ccc(C)cc3)[C@H](c3ccccc3)C[C@H]2[C@H]2C(=O)N(c3ccccc3)C(=O)[C@H]2C1	–	–	·	–	4.0	–
CC(=O)C1=C(O)C(=O)N(c2ccc(O)cc2)C1c1ccccc1[N+](=O)[O-] (stereo not given)	–	–	–	–	–	–
CCC(CC)NC(=O)Cc1ccccc1[N+](=O)[O-]	–	–	–	–	–	5.6
Cc1cc(NS(=O)(=O)c2ccc(NC(=O)Nc3ccccc3)cc2)no1	–	–	–	–	–	–
Cc1cccc(C(=O)Nc2nnc(SCC(=O)Nc3ccc4c(c3)oc3ccccc34)s2)c1	–	–	–	–	–	–
COc1cccc(C2c3[nH]c4ccccc4c3C[C@H]3C(=O)N(c4ccccc4C(=O)NCCCN4CCOCC4)C(=O)N23)c1 (stereo not given in full)	–	–	–	–	–	5.7
O=C(NCc1ccccc1)C(c1ccccc1)n1c(=O)c(-c2cc3ccccc3[nH]2)nc2ccccc21 (stereo not given)	–	–	·	–	–	–
O=C(Nc1ccc(Nc2ccccc2)cc1)c1ccc(Cl)cc1	–	–	–	–	–	–
Cn1c(NCc2cccs2)nc2ccccc21	–	1.7	–	–	–	6.1
CCOCCN1CCN(c2c(C)c(C)nc3cc(-c4cc(OC)cc(OC)c4)nn23)CC1	–	–	–	–	–	–
C#CCSc1nnc(-c2ccc([N+](=O)[O-])cc2)o1	–	–	–	12.1	–	–
O=C(COc1ccc(Cl)cc1)NNC(=O)c1ccc2c(=O)n3c(nc2c1)CCC3	–	–	–	–	4.1	–
O=C1CCNc2c(Cl)cc(Cl)cc21	–	–	5.0	–	–	–
O=C1NC2(CCCCC2)C(=O)N1c1ccccc1	–	–	5.8	–	–	–
SMILES	SMARCA2 activ	ssDAF12 agonist	DAX1 inh-1	hgDAF-12 ag	DAX1 inh-2	hcDAF-12 act
CCN1C(=S)SC(=O)C1=C1C=C(C)N(Cc2ccco2)C(C)=C1	–	–	–	12	–	6.5
c1csc(-c2nc(N3CCCCC3)no2)c1	–	–	5.0	–	–	–
CCOC(=O)CNC(=O)N(C)[C@H]1C[C@H]2c3[nH]c4ccccc4c3CCN2C[C@H]1[C@H](C)O	–	–	·	–	–	–
CSc1nnc(C)c(=O)n1COC(=O)/C=C/c1ccccc1	–	–	–	–	–	–
O=C(N/N=C/c1cc2c(cc1Br)OCO2)c1ccccn1	–	–	·	–	–	–
CSc1nnc(-c2ccccc2Cl)o1	–	–	–	–	–	–
Cc1ccc(NC(=S)NC2CCN(Cc3ccccc3)CC2)cc1C	–	–	–	–	–	–
COc1ccccc1C(=O)COC(=O)CSC(C)C(=O)Nc1cc(C)on1 (stereo not given)	–	–	–	–	–	–
Oc1ccc(-c2csc(Nc3ccccn3)n2)c(O)c1	–	–	4.6	–	–	–
O=C(CCCCC(=O)Nc1ccccc1Cl)Nc1ccccc1Cl	–	–	–	–	–	–
COc1ccc(C(=O)ON=C2CCN(c3ccc([N+](=O)[O-])cc3)CC2)cc1	–	–	–	–	–	–
CCn1c(CSc2nc3ccccc3s2)nnc1SCC(=O)OC(C)(C)C	–	–	–	–	–	–
CN(C(=O)c1cccc(NC(=O)Cc2ccc(NC(=O)C3CCN(C(=O)c4ccccc4)CC3)cc2)c1)C1CCC1	–	1.2	–	–	–	–
CCCN1C(=O)C(NC(=O)c2ccncc2)(C(F)(F)F)C2=C1CC(C)(C)CC2=O (stereo not given)	–	0.9	–	–	–	–
COc1ccc(C)cc1S(=O)(=O)N(C)CC(=O)N1CCCC1	–	–	4.8	–	–	–
C/C(=C/c1ccccc1)C(=O)N1CCN(c2ccc(F)cc2)CC1	–	–	–	–	–	–
CCCOc1ccc(C(=O)Nc2ccc(Cl)cn2)cc1	–	–	–	–	–	5.8
CSc1ccccc1NC(=O)C(=O)c1c[nH]c2ccccc12	–	–	–	–	–	–
CCOc1ccc(C(=O)CCC(=O)NN2C(=O)NC3(CCCCC3)C2=O)cc1	–	–	–	–	–	–
CC(NC(=O)Cn1cc(Br)c([N+](=O)[O-])n1)c1ccccc1 (stereo not given)	–	–	4.3	–	–	–
CCN(C)C1CN(Cc2cn(Cc3ccc(C(F)(F)F)cc3)nn2)S(=O)(=O)C1 (stereo not given)	–	–	·	–	4.1	–
Cc1ccc(-n2nc3c(c2NC(=O)c2ccc4c(c2)OCO4)CS(=O)(=O)C3)cc1C	–	–	–	–	–	–
Cc1ccc2nc(/C(C#N)=C/c3ccccc3C(=O)O)[nH]c2c1	–	1.0	8.4	–	–	–
O=C(NCC(=O)N1CCOCC1)c1ccc(Br)o1	–	–	–	–	3.7	–
COc1cccc(/C=C(\C#N)c2nc3ccc(C)cc3[nH]2)c1OCC(=O)O	–	–	–	–	–	6.1
SMILES	SMARCA2 activ	ssDAF12 agonist	DAX1 inh-1	hgDAF-12 ag	DAX1 inh-2	hcDAF-12 act
CC(C)CNC(=O)CCCc1c[nH]c2ccccc12	–	–	–	–	–	–
O=C(c1ccccc1C(F)(F)F)N1CCN(S(=O)(=O)c2ccccc2)CC1	–	–	7.5	–	–	–
CCOc1ccccc1CN1CCNC(=O)C1CC(=O)N(C)CCC1CCOCC1 (stereo not given)	–	–	–	–	–	–
CCCC1NC(=O)c2cc3ccccc3cc2-n2c1nc1cc(Cl)ccc1c2=O (stereo not given)	–	1.4	–	–	–	–
O=C(Nc1ccc(NC(=O)c2ccccc2Cl)nc1)c1ccco1	–	–	–	–	–	–
Cc1ccccc1/C=N/Nc1ccc(Cl)nn1	–	–	–	–	–	–
CCCOc1ccc(N2C(=O)CC(N3CCN(c4ccc([N+](=O)[O-])cc4)CC3)C2=O)cc1 (stereo not given)	–	–	5.2	–	–	–
COc1ccc(OCC2CCNCC2)cc1	–	–	4.5	–	–	–
Cc1cc(C(=O)CSc2nnc(-c3ccncc3)n2-c2ccccc2)c(C)n1C	–	–	7.4	–	–	–

High-throughput results: PubChem BioAssay, The Scripps Research Institute Molecular Screening Center
